Consider 34 compounds from the supplement of paper PMC8975748.

Counter-ions that a name gives are not always drawn. ± gives the standard deviation of the averaged measurements.

For the assay, the system named is Saccharomyces cerevisiae BY4741 SeMeCo community. In words: mean cell size (pixel area) (pixels); higher = larger cells. The conditions noted are these: 10 µM; 24 h; SM minimal medium. Summed up:
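For 24 h, 70 µl of yeast culture diluted to OD600 = 0.3 from an overnight preculture at OD600 = 1.0 was kept in SM medium in 384-well plates acoustically predosed with drug, final 10 µM. The strain was Saccharomyces cerevisiae BY4741 forming a fluorescent community of four plasmids, each complementing one auxotrophy and carrying a fluorescent marker. Automated confocal microscopy of paraformaldehyde-fixed cells, analysed in Harmony, provided mean cell pixel area per well, which was averaged over 3 replicates. Same SeMeCo high-content imaging drug screen: Selleck FDA-approved drugs at 10 µM, 24 h in SM medium, 384-well plates, 3 replicates.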
In the case of `O=c1[nH]c2ccccc2n1CCCN1CCC(n2c(=O)[nH]c3cc(Cl)ccc32)CC1` [Domperidone], the mean cell size stood at 12.6 ± 0.23.
`C[N+]12CCC(CC1)C(OC(=O)C(O)(c1ccccc1)c1ccccc1)C2` (centres undefined) [Clidinium Bromide] gave a mean cell size of 12.4 ± 0.13.
Regarding `COc1ccc(C(CN(C)C)C2(O)CCCCC2)cc1` (centres undefined) [Venlafaxine HCl], the mean cell size was found to be 12.3 ± 0.27.
For the compound `CN1[C@@H]2CC[C@H]1C[C@@H](OC(=O)[C@H](CO)c1ccccc1)C2` [Hyoscyamine], the mean cell size amounted to 12.27 ± 0.064.
For `CN[C@@H]1[C@@H](O)[C@@H](O[C@@H]2[C@@H](O)[C@H](O[C@H]3O[C@H]([C@@H](C)O)[C@@H](O)[C@H](O)[C@H]3N)[C@@H](N)C[C@H]2N)OC[C@]1(C)O` [Geneticin (G418 Sulfate)], the mean cell size stood at 11.99 ± 0.045.
To `Nc1nc(N)nc(NC2CC2)n1` [Cyromazine] belongs 12.46 ± 0.1; to `Cn1cc(C2=C(c3cn(C4CCN(Cc5ccccn5)CC4)c4ccccc34)C(=O)NC2=O)c2ccccc21`, 12.41 ± 0.12.
In turn, `CCCCCCCCCCCCCCCC[n+]1ccccc1` [Cetylpyridinium Chloride] registered a mean cell size of 11.2 ± 0.14.
To `COc1ccc(C=O)cc1` [p-Anisaldehyde] belongs 12.3 ± 0.27.
Regarding `CC(=O)O[C@H]1C[C@@H]2CC[C@@H]3[C@H](CC[C@@]4(C)[C@H]3C[C@H]([N+]3(C)CCCCC3)[C@@H]4OC(C)=O)[C@@]2(C)C[C@@H]1[N+]1(C)CCCCC1` [Pancuronium dibromide], the mean cell size turned out to be 12.5 ± 0.19.
Take `CN1[C@@H]2C[C@@H](OC(=O)[C@H](CO)c3ccccc3)C[C@H]1[C@@H]1O[C@@H]12` [Scopolamine HBr trihydrate]: the mean cell size was found to be 12.1 ± 0.18.
For `O=c1cccc2n1C[C@@H]1CNC[C@H]2C1` [Cytisine], the mean cell size is 12.6 ± 0.21.
On to `C[C@@H]1[C@H](O)[C@@H](C)/C=C/C=C/CC/C=C/C=C/C=C/C=C/[C@H](O[C@H]2O[C@@H](C)[C@H](O)[C@@H](N)[C@H]2O)C[C@@H]2O[C@](O)(C[C@@H](O)[C@H](O)CC[C@@H](O)C[C@@H](O)C[C@@H](O)CC(=O)O[C@H]1C)C[C@H](O)[C@H]2C(=O)O` [Nystatin (Fungicidin)], for which the mean cell size came to 9.704 ± 0.046.
As to `Oc1cc(Cl)ccc1Oc1ccc(Cl)cc1Cl` [Triclosan], the mean cell size worked out at 12.5 ± 0.31.
For `C=CN1CCCC1=O.II` [Povidone iodine], the mean cell size amounted to 12.5 ± 0.22.
As for `CNC1CC(N)C(O)C(OC2OC(CO)C(O)C3OC4(OC(C(N)CO)C(O)C(O)C4O)OC23)C1O` (centres undefined) [Hygromycin B], the mean cell size is 11.8 ± 0.24.
`COc1ccc2c3c([nH]c2c1)C(C)=NCC3` [Harmaline] came in with a mean cell size of 12.4 ± 0.34.
`CC(C)=CCOc1c2occc2cc2ccc(=O)oc12` [Imperatorin] gave a mean cell size of 12.6 ± 0.14.
`C[CH2][Hg][S]c1ccccc1C(=O)[O-].[Na+]` [Thimerosal]: the mean cell size was determined as 12.3 ± 0.52.
`CCC1=C[C@H]2CN3CCc4c([nH]c5ccccc45)[C@](C(=O)OC)(C2)[C@H]13` [Catharanthine] came in with a mean cell size of 12.5 ± 0.19.
In the case of `CC(C)N(CCC(C(N)=O)(c1ccccc1)c1ccccn1)C(C)C` (centres undefined) [Disopyramide], the mean cell size came out at 12.27 ± 0.1.
To `O=C(O[C@H]1C[C@H]2CC[C@@H](C1)[N+]21CCCC1)C(O)(c1ccccc1)c1ccccc1` [Trospium chloride] belongs 12.5 ± 0.18; to `C[C@@H]1O[C@@H](O[C@H]2C[C@@H](O)[C@]3(CO)[C@H]4[C@H](O)C[C@]5(C)[C@@H](C6=CC(=O)OC6)CC[C@]5(O)[C@@H]4CC[C@]3(O)C2)[C@H](O)[C@H](O)[C@H]1O` [Ouabain], 12.3 ± 0.32; to `CCCN1C[C@H](CSC)C[C@@H]2c3cccc4[nH]cc(c34)C[C@H]21` [Pergolide Mesylate], 12.4 ± 0.25.
To `N[C@@H]1C[C@H]1c1ccccc1` [Tranylcypromine (2-PCPA) HCl] belongs 12.3 ± 0.32; to `COc1cc2c(cc1OC)C1CC(=O)C(CC(C)C)CN1CC2` (centres undefined) [Tetrabenazine (Xenazine)], 12.62 ± 0.049; to `CC(NC(C)(C)C)C(=O)c1cccc(Cl)c1` (centres undefined) [Amfebutamone (Bupropion) HCl], 12.5 ± 0.13.
For `CC[N+](C)(CC)CCOC(=O)C(O)(c1ccccc1)c1ccccc1` [Methylbenactyzine Bromide], the mean cell size was 12.6 ± 0.34.
Turning to `COc1ccc(C(CN(C)C)C2(O)CCCCC2)cc1` (centres undefined) [Venlafaxine], the mean cell size worked out at 12.1 ± 0.091.
`Cc1cc(C(C#N)c2ccc(Cl)cc2)c(Cl)cc1NC(=O)c1cc(I)cc(I)c1O` (centres undefined) [Closantel Sodium] came in with a mean cell size of 12.2 ± 0.24.
`C[C@@H]1CC[C@H]2[C@@H](C)C(=O)O[C@@H]3O[C@@]4(C)CC[C@@H]1[C@]32OO4` [Artemisinin] registered a mean cell size of 12.3 ± 0.3.
In turn, `C[C@H]1O[C@H](O[C@H]2[C@H](O)[C@@H](O)[C@@H](O)[C@H](O)[C@@H]2O)[C@@H](N)C[C@@H]1NC(=N)C(=O)O` [Kasugamycin hydrochloride] had a mean cell size of 12.1 ± 0.21.
For the compound `CN(C)C(=O)Oc1ccc[n+](C)c1` [Pyridostigmine Bromide], the mean cell size turned out to be 12.54 ± 0.1.
On to `CC[C@@H](C(N)=O)N1CCCC1=O` [Levetiracetam], for which the mean cell size is 12.5 ± 0.14.
